Substitutions are numbered along the chain they refer to.

Holding throughout (assay): RNA Bind-n-Seq (nitrocellulose filter binding and sequencing); miR-122 guide loaded in AGO2; 60 min incubation; 30 mM Tris pH 8.0, 100 mM potassium acetate, 2 mM magnesium acetate, 0.5 mM TCEP, 0.005% NP-40, 0.01 mg/ml yeast tRNA; 3 nM AGO2-miR-122, 100 nM RNA library; 60; high values mean tight binding
Details in all cases: protein: recombinant; tags: His6 (N-terminal, pFastBac HTA)

One test deals with AGO2 L192P (Homo sapiens, UniProt Q9UKV8 1-859, L192P;S387D;S824A;S828D;S831D;S834A). In a few lines: (§1)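 His-tagged AGO2 was expressed in Sf9 insect cells by baculovirus, loaded with a synthetic guide RNA, and purified by Ni-NTA and a biotinylated capture oligo. Bound RNA was extracted, reverse-transcribed, barcode-amplified and Illumina-sequenced. Fold enrichment is each sequence's read fraction divided by its input-library read fraction.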
AGO2 L192P, sequence (Q9UKV8 whole entry L192P/S387D/S824A/S828D/S831D/S834A): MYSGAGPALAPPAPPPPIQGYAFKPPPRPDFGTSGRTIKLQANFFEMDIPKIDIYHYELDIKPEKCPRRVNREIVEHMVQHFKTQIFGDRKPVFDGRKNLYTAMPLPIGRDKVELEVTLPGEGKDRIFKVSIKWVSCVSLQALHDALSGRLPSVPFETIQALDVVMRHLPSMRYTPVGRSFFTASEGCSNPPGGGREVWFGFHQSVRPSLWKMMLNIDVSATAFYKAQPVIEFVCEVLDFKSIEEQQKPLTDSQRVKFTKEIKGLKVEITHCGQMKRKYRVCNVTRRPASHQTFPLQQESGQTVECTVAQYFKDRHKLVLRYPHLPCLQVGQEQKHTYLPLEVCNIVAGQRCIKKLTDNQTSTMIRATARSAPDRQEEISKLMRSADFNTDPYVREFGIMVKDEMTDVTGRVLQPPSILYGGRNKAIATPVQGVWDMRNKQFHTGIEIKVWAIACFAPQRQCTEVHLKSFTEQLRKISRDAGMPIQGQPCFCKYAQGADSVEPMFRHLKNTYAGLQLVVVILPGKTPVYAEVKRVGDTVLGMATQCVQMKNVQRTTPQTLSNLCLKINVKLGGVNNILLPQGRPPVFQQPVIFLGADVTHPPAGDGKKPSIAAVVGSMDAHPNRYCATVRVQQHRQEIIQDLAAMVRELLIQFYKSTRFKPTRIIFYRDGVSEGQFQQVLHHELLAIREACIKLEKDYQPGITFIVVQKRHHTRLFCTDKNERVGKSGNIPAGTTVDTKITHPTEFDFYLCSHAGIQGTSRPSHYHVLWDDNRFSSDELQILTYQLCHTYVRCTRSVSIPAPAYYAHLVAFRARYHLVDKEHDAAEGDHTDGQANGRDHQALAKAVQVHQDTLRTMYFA

The target of a further test is AGO2 A367P (Homo sapiens, UniProt Q9UKV8 1-859, A367P;S387D;S824A;S828D;S831D;S834A). Put shortly: as §1
AGO2 A367P, sequence (Q9UKV8 whole entry A367P/S387D/S824A/S828D/S831D/S834A): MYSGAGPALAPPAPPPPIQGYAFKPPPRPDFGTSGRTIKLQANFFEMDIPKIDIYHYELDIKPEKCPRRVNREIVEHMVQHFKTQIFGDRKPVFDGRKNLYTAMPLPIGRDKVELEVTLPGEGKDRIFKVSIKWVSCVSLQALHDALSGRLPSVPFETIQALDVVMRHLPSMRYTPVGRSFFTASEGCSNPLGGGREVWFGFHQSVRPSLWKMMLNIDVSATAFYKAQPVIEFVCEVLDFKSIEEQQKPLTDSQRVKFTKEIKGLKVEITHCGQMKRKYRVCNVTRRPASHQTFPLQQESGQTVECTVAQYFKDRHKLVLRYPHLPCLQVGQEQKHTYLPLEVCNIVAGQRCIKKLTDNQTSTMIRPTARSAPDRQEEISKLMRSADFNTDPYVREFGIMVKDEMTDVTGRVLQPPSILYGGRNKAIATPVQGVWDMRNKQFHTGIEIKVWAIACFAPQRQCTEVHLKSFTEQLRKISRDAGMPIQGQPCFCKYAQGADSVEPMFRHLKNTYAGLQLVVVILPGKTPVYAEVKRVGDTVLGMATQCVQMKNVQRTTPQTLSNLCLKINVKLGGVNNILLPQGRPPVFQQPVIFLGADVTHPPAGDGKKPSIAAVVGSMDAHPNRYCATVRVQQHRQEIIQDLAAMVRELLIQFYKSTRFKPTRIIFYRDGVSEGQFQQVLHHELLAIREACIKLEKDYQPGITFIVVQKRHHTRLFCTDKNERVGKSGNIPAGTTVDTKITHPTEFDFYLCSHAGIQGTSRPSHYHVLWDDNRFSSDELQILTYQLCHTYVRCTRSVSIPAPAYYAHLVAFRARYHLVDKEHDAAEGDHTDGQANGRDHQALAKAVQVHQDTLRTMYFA
Another test concerns the target AGO2 T357M (Homo sapiens, UniProt Q9UKV8 1-859, T357M;S387D;S824A;S828D;S831D;S834A). Put shortly:
as §1

For a further test, the target named is AGO2 F182del (Homo sapiens, UniProt Q9UKV8 1-859, S387D;S824A;S828D;S831D;S834A;del182-182). In a few lines: as §1
AGO2 F182del, sequence (Q9UKV8 other isoform, or with tags, fused parts or gaps S387D;S824A;S828D;S831D;S834A;del182-182): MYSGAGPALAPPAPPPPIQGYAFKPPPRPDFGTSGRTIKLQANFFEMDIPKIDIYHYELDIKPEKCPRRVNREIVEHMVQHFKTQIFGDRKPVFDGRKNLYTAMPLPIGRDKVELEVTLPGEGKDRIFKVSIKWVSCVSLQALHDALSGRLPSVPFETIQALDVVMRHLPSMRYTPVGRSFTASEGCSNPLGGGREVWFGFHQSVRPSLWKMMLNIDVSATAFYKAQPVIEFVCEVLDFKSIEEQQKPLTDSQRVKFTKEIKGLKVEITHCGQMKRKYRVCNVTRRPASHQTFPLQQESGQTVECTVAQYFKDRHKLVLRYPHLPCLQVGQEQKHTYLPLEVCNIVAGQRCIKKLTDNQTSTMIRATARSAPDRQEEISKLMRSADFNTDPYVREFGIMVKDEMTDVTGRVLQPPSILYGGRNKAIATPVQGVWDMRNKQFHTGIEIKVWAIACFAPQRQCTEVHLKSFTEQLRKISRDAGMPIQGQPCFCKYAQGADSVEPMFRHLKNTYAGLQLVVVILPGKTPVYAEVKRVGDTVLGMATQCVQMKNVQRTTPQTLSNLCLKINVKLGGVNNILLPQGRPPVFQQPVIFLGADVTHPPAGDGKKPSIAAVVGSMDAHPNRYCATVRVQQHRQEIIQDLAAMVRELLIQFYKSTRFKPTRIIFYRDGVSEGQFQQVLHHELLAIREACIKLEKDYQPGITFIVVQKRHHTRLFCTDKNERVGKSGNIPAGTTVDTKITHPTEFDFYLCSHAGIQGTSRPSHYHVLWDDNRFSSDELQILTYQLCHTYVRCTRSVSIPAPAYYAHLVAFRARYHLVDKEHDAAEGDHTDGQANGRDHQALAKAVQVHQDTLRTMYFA

AGO2 T357M, sequence (Q9UKV8 whole entry T357M/S387D/S824A/S828D/S831D/S834A): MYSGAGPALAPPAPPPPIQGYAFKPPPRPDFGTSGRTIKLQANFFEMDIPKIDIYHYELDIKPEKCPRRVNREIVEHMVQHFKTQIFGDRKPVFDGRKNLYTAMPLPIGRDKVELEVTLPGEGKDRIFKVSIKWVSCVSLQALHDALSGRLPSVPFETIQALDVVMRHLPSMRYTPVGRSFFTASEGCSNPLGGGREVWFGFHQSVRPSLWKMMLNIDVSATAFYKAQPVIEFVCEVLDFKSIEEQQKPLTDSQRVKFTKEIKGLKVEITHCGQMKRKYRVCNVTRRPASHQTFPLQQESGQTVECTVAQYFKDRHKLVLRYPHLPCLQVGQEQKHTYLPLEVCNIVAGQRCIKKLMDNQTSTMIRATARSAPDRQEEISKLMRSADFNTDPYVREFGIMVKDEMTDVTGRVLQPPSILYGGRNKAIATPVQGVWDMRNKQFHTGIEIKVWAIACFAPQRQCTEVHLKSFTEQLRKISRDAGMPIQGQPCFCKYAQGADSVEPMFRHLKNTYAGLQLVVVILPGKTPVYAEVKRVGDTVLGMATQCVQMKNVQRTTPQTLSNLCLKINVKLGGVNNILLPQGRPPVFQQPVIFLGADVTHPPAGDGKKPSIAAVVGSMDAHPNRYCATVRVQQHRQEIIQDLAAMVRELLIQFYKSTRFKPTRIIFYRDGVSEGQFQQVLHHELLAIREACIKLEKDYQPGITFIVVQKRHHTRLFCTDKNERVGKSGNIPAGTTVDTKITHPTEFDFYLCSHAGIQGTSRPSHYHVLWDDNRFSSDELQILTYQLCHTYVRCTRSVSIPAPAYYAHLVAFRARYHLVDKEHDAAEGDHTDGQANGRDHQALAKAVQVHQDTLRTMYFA

B1: GCATCCTA (ssRNA)
RNA 1: GAGUUCUACAGUCCGACGAUCCCAACGCAUCCUACACCUGGAAUUCUCGGGUGCCAA
RNA 2: UGGAGUGUGACAAUGGUGUUUG
DNA 1: GATCGTCGGACTGTAGAACTC
DNA 2: TTGGCACCCGAGAATTCCA
modifications: constant regions annealed to DNA blockers; guide miR-122 5' phosphate
Regarding B1, the figures for the binding signal in the test with AGO2 L192P, in the test with AGO2 A367P and in the test with AGO2 T357M were 0.47 fold enrichment over input, 0.168 fold enrichment over input and 0.563 fold enrichment over input, respectively.

B2: GTGCCTCG (ssRNA)
RNA 1: B1 RNA 1 with C28U, A29G, U30C, C32U, U33C, A34G
RNA 2: UGGAGUGUGACAAUGGUGUUUG
DNA 1: GATCGTCGGACTGTAGAACTC
DNA 2: TTGGCACCCGAGAATTCCA
modifications: constant regions annealed to DNA blockers; guide miR-122 5' phosphate
For B2, the binding signal is 0.431 fold enrichment over input with AGO2 L192P, 0.162 fold enrichment over input in the test with AGO2 A367P and 0.57 fold enrichment over input in the test with AGO2 T357M.

B3: GCGTCCTG (ssRNA)
RNA 1: B1 RNA 1 with A29G, A34G
RNA 2: UGGAGUGUGACAAUGGUGUUUG
DNA 1: GATCGTCGGACTGTAGAACTC
DNA 2: TTGGCACCCGAGAATTCCA
modifications: constant regions annealed to DNA blockers; guide miR-122 5' phosphate
As to B3, the binding signal in the test with AGO2 L192P is 0.38 fold enrichment over input; in the test with AGO2 A367P, 0.156 fold enrichment over input; in the test with AGO2 T357M, 0.56 fold enrichment over input.

B4: GCGCTCTG (ssRNA)
RNA 1: B1 RNA 1 with A29G, U30C, C31U, A34G
RNA 2: UGGAGUGUGACAAUGGUGUUUG
DNA 1: GATCGTCGGACTGTAGAACTC
DNA 2: TTGGCACCCGAGAATTCCA
modifications: constant regions annealed to DNA blockers; guide miR-122 5' phosphate
B4: the binding signal with AGO2 L192P is 0.371 fold enrichment over input; with AGO2 A367P, 0.163 fold enrichment over input; with AGO2 T357M, 0.565 fold enrichment over input.

B5: ATATCCCG (ssRNA)
RNA 1: B1 RNA 1 with G27A, C28U, U33C, A34G
RNA 2: UGGAGUGUGACAAUGGUGUUUG
DNA 1: GATCGTCGGACTGTAGAACTC
DNA 2: TTGGCACCCGAGAATTCCA
modifications: constant regions annealed to DNA blockers; guide miR-122 5' phosphate
Regarding B5, the figures for the binding signal with AGO2 L192P and with AGO2 T357M were 0.335 fold enrichment over input and 0.422 fold enrichment over input, respectively.

B6: ACACCTCG (ssRNA)
RNA 1: B1 RNA 1 with G27A, U30C, C32U, U33C, A34G
RNA 2: UGGAGUGUGACAAUGGUGUUUG
DNA 1: GATCGTCGGACTGTAGAACTC
DNA 2: TTGGCACCCGAGAATTCCA
modifications: constant regions annealed to DNA blockers; guide miR-122 5' phosphate
Regarding B6, the binding signal was 0.412 fold enrichment over input with AGO2 L192P, 0.179 fold enrichment over input with AGO2 A367P, 0.471 fold enrichment over input with AGO2 T357M and 0.256 fold enrichment over input in the test with AGO2 F182del.

B7: ATGCTCTA (ssRNA)
RNA 1: B1 RNA 1 with G27A, C28U, A29G, U30C, C31U
RNA 2: UGGAGUGUGACAAUGGUGUUUG
DNA 1: GATCGTCGGACTGTAGAACTC
DNA 2: TTGGCACCCGAGAATTCCA
modifications: constant regions annealed to DNA blockers; guide miR-122 5' phosphate
Take B7: the results for the binding signal with AGO2 L192P, with AGO2 A367P and with AGO2 T357M were 0.443 fold enrichment over input, 0.171 fold enrichment over input and 0.526 fold enrichment over input, respectively.

B8: GCGTCTTG (ssRNA)
RNA 1: B1 RNA 1 with A29G, C32U, A34G
RNA 2: UGGAGUGUGACAAUGGUGUUUG
DNA 1: GATCGTCGGACTGTAGAACTC
DNA 2: TTGGCACCCGAGAATTCCA
modifications: constant regions annealed to DNA blockers; guide miR-122 5' phosphate
Take B8: the results for the binding signal with AGO2 L192P, with AGO2 A367P and in the test with AGO2 T357M were 0.395 fold enrichment over input, 0.141 fold enrichment over input and 0.547 fold enrichment over input, respectively.

B9: GTGCCCCG (ssRNA)
RNA 1: B1 RNA 1 with C28U, A29G, U30C, U33C, A34G
RNA 2: UGGAGUGUGACAAUGGUGUUUG
DNA 1: GATCGTCGGACTGTAGAACTC
DNA 2: TTGGCACCCGAGAATTCCA
modifications: constant regions annealed to DNA blockers; guide miR-122 5' phosphate
Regarding B9, the binding signal in the test with AGO2 L192P was 0.406 fold enrichment over input; with AGO2 A367P it was 0.159 fold enrichment over input; in the test with AGO2 T357M, 0.568 fold enrichment over input.

B10: GTATTCTG (ssRNA)
RNA 1: B1 RNA 1 with C28U, C31U, A34G
RNA 2: UGGAGUGUGACAAUGGUGUUUG
DNA 1: GATCGTCGGACTGTAGAACTC
DNA 2: TTGGCACCCGAGAATTCCA
modifications: constant regions annealed to DNA blockers; guide miR-122 5' phosphate
B10: the binding signal with AGO2 L192P is 0.39 fold enrichment over input; with AGO2 A367P, 0.139 fold enrichment over input; with AGO2 T357M it was 0.506 fold enrichment over input.

B11: ACACTTCG (ssRNA)
RNA 1: B1 RNA 1 with G27A, U30C, C31U, C32U, U33C, A34G
RNA 2: UGGAGUGUGACAAUGGUGUUUG
DNA 1: GATCGTCGGACTGTAGAACTC
DNA 2: TTGGCACCCGAGAATTCCA
modifications: constant regions annealed to DNA blockers; guide miR-122 5' phosphate
B11: the binding signal with AGO2 L192P is 0.433 fold enrichment over input; with AGO2 A367P it was 0.201 fold enrichment over input; with AGO2 T357M it was 0.541 fold enrichment over input; with AGO2 F182del, 0.152 fold enrichment over input.

B12: GTACCTCG (ssRNA)
RNA 1: B1 RNA 1 with C28U, U30C, C32U, U33C, A34G
RNA 2: UGGAGUGUGACAAUGGUGUUUG
DNA 1: GATCGTCGGACTGTAGAACTC
DNA 2: TTGGCACCCGAGAATTCCA
modifications: constant regions annealed to DNA blockers; guide miR-122 5' phosphate
Consider B12, for which the binding signal with AGO2 L192P is 0.347 fold enrichment over input; in the test with AGO2 A367P, 0.125 fold enrichment over input; with AGO2 T357M it was 0.419 fold enrichment over input.

B13: GCACTTCG (ssRNA)
RNA 1: B1 RNA 1 with U30C, C31U, C32U, U33C, A34G
RNA 2: UGGAGUGUGACAAUGGUGUUUG
DNA 1: GATCGTCGGACTGTAGAACTC
DNA 2: TTGGCACCCGAGAATTCCA
modifications: constant regions annealed to DNA blockers; guide miR-122 5' phosphate
Turning to B13, the values for the binding signal with AGO2 L192P, with AGO2 A367P and in the test with AGO2 T357M were 0.348 fold enrichment over input, 0.147 fold enrichment over input and 0.471 fold enrichment over input, respectively.

B14: GTGCCCTG (ssRNA)
RNA 1: B1 RNA 1 with C28U, A29G, U30C, A34G
RNA 2: UGGAGUGUGACAAUGGUGUUUG
DNA 1: GATCGTCGGACTGTAGAACTC
DNA 2: TTGGCACCCGAGAATTCCA
modifications: constant regions annealed to DNA blockers; guide miR-122 5' phosphate
On to B14, for which the binding signal is 0.425 fold enrichment over input in the test with AGO2 L192P, 0.161 fold enrichment over input with AGO2 A367P and 0.581 fold enrichment over input in the test with AGO2 T357M.

B15: ATGTTCTA (ssRNA)
RNA 1: B1 RNA 1 with G27A, C28U, A29G, C31U
RNA 2: UGGAGUGUGACAAUGGUGUUUG
DNA 1: GATCGTCGGACTGTAGAACTC
DNA 2: TTGGCACCCGAGAATTCCA
modifications: constant regions annealed to DNA blockers; guide miR-122 5' phosphate
For the molecule B15, the binding signal in the test with AGO2 L192P was 0.469 fold enrichment over input; with AGO2 A367P, 0.206 fold enrichment over input; with AGO2 T357M it was 0.606 fold enrichment over input; with AGO2 F182del, 0.182 fold enrichment over input.

B16: ACGCTTTA (ssRNA)
RNA 1: B1 RNA 1 with G27A, A29G, U30C, C31U, C32U
RNA 2: UGGAGUGUGACAAUGGUGUUUG
DNA 1: GATCGTCGGACTGTAGAACTC
DNA 2: TTGGCACCCGAGAATTCCA
modifications: constant regions annealed to DNA blockers; guide miR-122 5' phosphate
Consider B16, for which the binding signal was 0.468 fold enrichment over input with AGO2 L192P, 0.195 fold enrichment over input in the test with AGO2 A367P, 0.588 fold enrichment over input with AGO2 T357M and 0.135 fold enrichment over input with AGO2 F182del.

B17: GCGCTTCG (ssRNA)
RNA 1: B1 RNA 1 with A29G, U30C, C31U, C32U, U33C, A34G
RNA 2: UGGAGUGUGACAAUGGUGUUUG
DNA 1: GATCGTCGGACTGTAGAACTC
DNA 2: TTGGCACCCGAGAATTCCA
modifications: constant regions annealed to DNA blockers; guide miR-122 5' phosphate
Consider B17, for which the results for the binding signal in the test with AGO2 L192P, in the test with AGO2 A367P and in the test with AGO2 T357M were 0.354 fold enrichment over input, 0.148 fold enrichment over input and 0.531 fold enrichment over input, respectively.

B18: GTGCTTTA (ssRNA)
RNA 1: B1 RNA 1 with C28U, A29G, U30C, C31U, C32U
RNA 2: UGGAGUGUGACAAUGGUGUUUG
DNA 1: GATCGTCGGACTGTAGAACTC
DNA 2: TTGGCACCCGAGAATTCCA
modifications: constant regions annealed to DNA blockers; guide miR-122 5' phosphate
Turning to B18, the figures for the binding signal in the test with AGO2 L192P, with AGO2 A367P and with AGO2 T357M were 0.489 fold enrichment over input, 0.185 fold enrichment over input and 0.644 fold enrichment over input, respectively.

B19: GCGTCCCG (ssRNA)
RNA 1: B1 RNA 1 with A29G, U33C, A34G
RNA 2: UGGAGUGUGACAAUGGUGUUUG
DNA 1: GATCGTCGGACTGTAGAACTC
DNA 2: TTGGCACCCGAGAATTCCA
modifications: constant regions annealed to DNA blockers; guide miR-122 5' phosphate
Turning to B19, the results for the binding signal in the test with AGO2 L192P, with AGO2 A367P and with AGO2 T357M were 0.366 fold enrichment over input, 0.15 fold enrichment over input and 0.539 fold enrichment over input, respectively.

B20: GCATTCCG (ssRNA)
RNA 1: B1 RNA 1 with C31U, U33C, A34G
RNA 2: UGGAGUGUGACAAUGGUGUUUG
DNA 1: GATCGTCGGACTGTAGAACTC
DNA 2: TTGGCACCCGAGAATTCCA
modifications: constant regions annealed to DNA blockers; guide miR-122 5' phosphate
Take B20: the binding signal with AGO2 L192P is 0.436 fold enrichment over input; with AGO2 A367P it was 0.171 fold enrichment over input; in the test with AGO2 T357M, 0.548 fold enrichment over input.

B21: GTACTTTG (ssRNA)
RNA 1: B1 RNA 1 with C28U, U30C, C31U, C32U, A34G
RNA 2: UGGAGUGUGACAAUGGUGUUUG
DNA 1: GATCGTCGGACTGTAGAACTC
DNA 2: TTGGCACCCGAGAATTCCA
modifications: constant regions annealed to DNA blockers; guide miR-122 5' phosphate
Consider B21, for which the binding signal is 0.365 fold enrichment over input with AGO2 L192P, 0.121 fold enrichment over input in the test with AGO2 A367P and 0.46 fold enrichment over input in the test with AGO2 T357M.

B22: GCGCCTTG (ssRNA)
RNA 1: B1 RNA 1 with A29G, U30C, C32U, A34G
RNA 2: UGGAGUGUGACAAUGGUGUUUG
DNA 1: GATCGTCGGACTGTAGAACTC
DNA 2: TTGGCACCCGAGAATTCCA
modifications: constant regions annealed to DNA blockers; guide miR-122 5' phosphate
Take B22: the results for the binding signal with AGO2 L192P, in the test with AGO2 A367P and with AGO2 T357M were 0.365 fold enrichment over input, 0.15 fold enrichment over input and 0.532 fold enrichment over input, respectively.
